TR SRC2 fluor cs: counter-screen for TRb-SRC2 inhibitors: fluorescence interference; TRb/SRC2 Texas Red total fluorescence interference; AID 1479; 280,000 tested, 0.29% active; Potency, µM (titrated, usually from 106 µM), for the others: top-dose fluorescence change, negative = quenching; active = well fitted curve in either direction with a large enough effect; inconclusive = small, poorly fitted or top-dose-only effect; note: potency is the fitted concentration of half-maximal effect
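Human TRβ ligand-binding domain (0.6 uM) and Texas Red SRC2 peptide (20 nM) in Tris buffer with 1 uM T3 and 5% DMSO were incubated with pinned compound for 5 hr at ambient temperature. Total fluorescence was computed as S + 2P (555/632 nm).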
TRb SRC2 PPI: disrupts binding of human TR beta to SRC2; Potency, µM (doses to about 106 µM), for inactives: top-dose activity change, negative = inhibition, hits mostly inhibitors; TRbeta-SRC2 peptide binding, fluorescence polarization; receptor liganded with 1 µM T3; AID 1469; P10828; 280,000 tested, 0.065% active;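 note: potency is the fitted concentration of half-maximal effect; plate controls were bound peptide for no effect and peptide without receptor for full effect; nearly all actives have a fitted effect of over 50% in size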
Target sequence (P10828 whole entry, looked up): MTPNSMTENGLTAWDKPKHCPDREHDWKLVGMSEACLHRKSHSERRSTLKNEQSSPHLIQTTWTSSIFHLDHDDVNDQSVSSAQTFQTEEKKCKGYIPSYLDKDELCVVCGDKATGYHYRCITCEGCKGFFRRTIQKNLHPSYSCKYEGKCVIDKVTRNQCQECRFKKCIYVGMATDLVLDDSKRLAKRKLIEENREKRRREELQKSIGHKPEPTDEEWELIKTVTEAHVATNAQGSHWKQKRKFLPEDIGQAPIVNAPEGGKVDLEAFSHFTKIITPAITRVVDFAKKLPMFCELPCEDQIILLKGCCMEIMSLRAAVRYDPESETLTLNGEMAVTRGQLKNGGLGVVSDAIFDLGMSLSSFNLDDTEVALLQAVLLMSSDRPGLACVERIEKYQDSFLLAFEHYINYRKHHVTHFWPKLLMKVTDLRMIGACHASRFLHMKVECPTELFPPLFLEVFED
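TRb LBD 0.6 uM + Texas Red SRC2 peptide 20 nM, 1 uM T3, Tris buffer w/ 5% DMSO; compound pinned, 5 h RT; FP read ex 555/em 632; normalized to unbound and bound controls.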
PNC assembly inh: perinucleolar compartment assembly inhibition; PC3M PTB-GFP, PNC prevalence imaging, 16 h; active compounds read low; AID 2417; activity change (PNC), negative = inhibition, % at 10 µM; 140,000 tested, 3.1% active;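 active = readout at or below -70, meaning at least 70% loss of cells showing the perinucleolar compartment, a nuclear body marking cancer cells; inconclusive = readout between -30 and a set limit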;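 note: plate controls were DMSO wells for no effect and camptothecin positive control wells for full effect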
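PC3M cells stably expressing PTB-GFP, 750–1000 cells/well, treated 16 h at 37 °C with compound (23 nl of library stock), in duplicate. After paraformaldehyde fixation and Hoechst stain, imaged at 20x; PNC prevalence scored by image analysis.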
Tau fibril ThT: blocks human tau fibril formation measured by thioflavin T. P10636. recombinant tau K18 P301L, heparin-induced fibrillization, ThT fluorescence. Potency, µM (titrated, usually from 57.4 µM), without a hit: at the highest dose activity, negative = inhibition, hits mostly inhibitors. 270,000 tested, 2.1% active. AID 1460; note: potency is the fitted concentration of half-maximal effect; nearly all actives have a fitted effect of over 55% in size
Target sequence (P10636 561-689 P618L limits assumed): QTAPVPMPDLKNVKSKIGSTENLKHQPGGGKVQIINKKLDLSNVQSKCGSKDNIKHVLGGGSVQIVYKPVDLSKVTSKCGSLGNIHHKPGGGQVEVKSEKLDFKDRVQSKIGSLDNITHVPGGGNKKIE
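In this qHTS, human K18 P301L tau is incubated with compound and heparin for 6 hr at 37 C, and Thioflavin T fluorescence then reports fibril load.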
Tau fluor cs: counter-screen for tau fibril formation inhibitors; tau K18 P301L Alexa594 fluorescence, heparin fibrillization; Potency, µM (series often up to 57.7 µM), without a hit: at the top dose activity change, negative = decrease; 280,000 tested, 0.93% active; AID 1463; note: potency is the fitted concentration of half-maximal effect; nearly all actives have a fitted effect of over 55% in size
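Human tau K18 P301L (15 uM unlabeled, 0.24 uM Alexa 594-labeled) in 100 mM sodium acetate pH 7 with 20 uM heparin, 6 hr at 37 C. ThT 30 uM added, 1 hr ambient; Alexa 594 FP and total fluorescence read at 555/632 nm.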
Tau FP inhib: inhibitors of human tau fibril formation; K18 P301L tau heparin fibrillization, Alexa594 FP, 6 h; 280,000 tested, 0.39% active; Potency, µM (top dose mostly 57.7 µM), without a hit: top-dose activity, negative = inhibition, hits mostly inhibitors; P10636; note: potency is the fitted concentration of half-maximal effect; nearly all actives have a fitted effect of over 55% in size
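Heparin (20 uM) drove fibril formation of recombinant tau K18 P301L, 15 uM unlabeled with 0.24 uM Alexa 594 label, for 6 hr at 37 C in 100 mM sodium acetate pH 7. Fluorescence polarization (555/632 nm) read 1 hr after 30 uM ThT.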
Starred values were filed as active, the others as inactive; ? = inconclusive; . = no result given; ! = repeats disagree; [ ] = dose if it differs, or a comment. Shown are actives, neighbours in structure and some others; about 4.6% of the full set was active somewhere. Unless noted, calls come from the whole dose curve; as a rule, active = well fitted curve in the direction sought with a large enough effect; inconclusive = small, poorly fitted or top-dose-only effect, or another doubt; inactive = no such curve, though single readings can be large; an effect the other way counts as inactive or inconclusive. Unless noted, % is set by controls: 0 for no effect and ±100 for the full control effect.

SMILES | TR SRC2 fluor cs | TRb SRC2 PPI | PNC assembly inh | Tau fibril ThT | Tau fluor cs | Tau FP inhib
Cc1cc(O)ccc1Nc1nc(-c2cccs2)cs1 | 2.8% | -5.4% | . | 14.1µM* | 25.1µM*[quencher] | 4.4%
CC(=O)Nc1ccc(C(=O)/C=C/c2ccco2)cc1 | -22.8% | 22.9% | 86.4 | ? | ? | ?
CCOc1cc(C(=O)Nc2ccc3nc(N4CCN(C)CC4)cc(C)c3c2)cc(OCC)c1OCC | 0.0% | -2.7% | . | ? | ? | ?
O=C(/C=C/c1cn(CC(O)CN2CCOCC2)c2ccccc12)c1cccs1 (stereo not drawn) | -5.0% | 5.3% | . | 14.1µM* | ? | 5.7%
COc1ccc(CNc2ncnc3c2[nH]c2cc(OC)c(OC)cc23)cc1 | -3.8% | -5.2% | . | ? | 10µM*[quencher] | ?
COc1ccc(NC(=O)c2c(NCc3cccs3)sc3c2CCCC3)cc1 | -0.9% | -9.4% | . | ? | ? | -10.3%
Brc1ccc(Nc2nc(-c3cccnc3)cs2)cc1 | -2.5% | -3.5% | . | ? | ? | 9.8%
CCn1c(SCCOc2ccccc2F)nc2ccccc21 | ? | -8.7% | . | ? | -16.9% | -6.6%
COc1ccccc1N1CCN(c2ncnc3nc[nH]c23)CC1 | -2.4% | -5.0% | 23.0 | -13.4% | -5.6% | 3.4%
CCN1C(=O)C(O)(CC(=O)c2cccc(-n3cccc3)c2)c2ccccc21 (stereo not drawn) | -0.2% | 0.3% | . | -12.4% | -11.6% | ?
Cc1nn(-c2ccccc2)c(C)c1C(=O)OCC(=O)NC12CC3CC(CC(C3)C1)C2 | 2.1% | -10.8% | 1.5 | -11.4% | -1.2% | 7.0%
COc1ccc(/C=C2\SC(=S)N(C(C(=O)O)c3ccccc3)C2=O)c(OC)c1 (stereo not drawn) | -4.2% | 0.9% | . | 12.6µM* | -10.7% | -10.7%
CCOC(=O)C1=C(C)N=c2s/c(=C\c3cccn3C)c(=O)n2C1c1cccc(OC)c1OC (stereo not drawn) | 1.3% | 7.7% | ? | ? | -20.9% | -6.6%
CCOC(=O)c1sc(Nc2ccc(F)cc2)nc1C | -2.8% | -0.7% | . | -11.8% | -25.4% | 12.5%
O=C(c1csc2ccccc12)n1cccn1 | 0.1% | 4.2% | -86.7* | -11.2% | -2.2% | 2.9%
CCC(C)C(NC(=O)OC(C)(C)C)C(=O)NC(Cc1ccccc1)C(=O)OC (stereo not drawn) | -1.0% | 0.9% | ? | 2.7% | -1.2% | -1.1%
Cc1ccccc1OCC(=O)N/N=C/c1cccc(Oc2ccc([N+](=O)[O-])cc2[N+](=O)[O-])c1 | 1.7% | -11.2% | -11.0 | ? | 6.31µM*[quencher] | -5.9%
Cc1ccc(NCC(=O)N/N=C/c2cc(O)ccc2[N+](=O)[O-])cc1 | -3.8% | -2.9% | . | 14.1µM* | -26.6% | 2.6%
CCC(C)Nc1nc(-c2cccc(OC)c2O)nc2ccccc12 (stereo not drawn) | -19.6% | 0.4% | 4.0 | ? | 15.8µM*[quencher] | ?
O=C(O)C1CC(=O)N(CCc2ccccc2)C1 (stereo not drawn) | -7.3% | -3.2% | -29.7 | -10.0% | -4.5% | -3.9%
O=Cc1cc(N=Nc2cccc(C(=O)O)c2)ccc1O | ? | 3.6% | . | 3.98µM* | -12.6% | -8.3%
Oc1cc2c(cc1O)C1c3ccc(O)c(O)c3OCC1(O)C2 (stereo not drawn) | -4.4% | 0.9% | . | 3.98µM* | ? | 25.1µM*
CCOC(=O)c1c(-c2ccccc2)oc2ccc(NS(=O)(=O)c3ccc(C(C)C)cc3)cc12 | -3.2% | 6.2% | . | -10.0% | ? | ?
O=C(COC(=O)c1cccc(S(=O)(=O)N2CCOCC2)c1)Nc1ccc2c(c1)OCO2 | 0.4% | -2.8% | -100.0* | -10.3% | -18.5% | 3.8%
COC(=O)CCC(=O)OC1(C)C(=O)C2=CN(CC3CC3)C(c3ccc(OC)cc3)=CC2=C(Br)C1=O (stereo not drawn) | -3.5%[11.2 µM] | 4.3%[11.2 µM] | . | 11.2µM*! | -3.6%[11.6 µM] | ?
SMILES | TR SRC2 fluor cs | TRb SRC2 PPI | PNC assembly inh | Tau fibril ThT | Tau fluor cs | Tau FP inhib
Cn1c(C(=O)NC2CC2)cc(=O)n(C)c1=O | 0.2% | 3.4% | . | -1.7% | -1.6% | 3.5%
Cc1c(N2C(=O)c3ccccc3C2=O)c(=O)n(-c2ccccc2)n1C | -1.5% | -2.6% | -19.9 | 12.9% | 6.5% | 8.9%
Cc1cc(-c2ccc(N=Nc3ccc4c(S(=O)(=O)O)cc(S(=O)(=O)O)c(N)c4c3O)c(C)c2)ccc1N=Nc1ccc2c(S(=O)(=O)O)cc(S(=O)(=O)O)c(N)c2c1O | 17.8µM*[fluorescent] | 25.1µM* | . | 1.41µM* | 0.794µM*[quencher] | 3.16µM*
CCOC(=O)C(NC(C)=O)(N1CCOCC1)C(F)(F)F (stereo not drawn) | 1.7% | 2.0% | -2.4 | ? | -7.2% | ?
COc1ccc(C)cc1NS(=O)(=O)c1ccc(NC(=O)CN(c2cc([N+](=O)[O-])ccc2C)S(C)(=O)=O)cc1 | 0.4% | 3.5% | ? | 17.4% | 8.3% | 8.7%
CCC(=O)N1CCN(c2ccc(NC(=O)c3ccc(Br)o3)cc2)CC1 | -4.0% | -3.1% | -93.7* | ? | ? | -0.7%
CC(C)(C)c1ccc(OCc2ccc(C(=O)N/N=C/c3ccc(O)c(O)c3)cc2)cc1 | -0.9% | -6.1% | . | ? | 15.8µM*[quencher] | 13.9%
CC(C)Oc1cccc(C(=O)NC(=S)Nc2ccccc2)c1 | -6.7% | 8.2% | -101.1* | -14.5% | -22.1% | -1.9%
O=c1[nH]c2cc3c(cc2cc1C(c1nnnn1Cc1ccccc1)N1CCCc2ccccc21)OCO3 (stereo not drawn) | 2.6% | 1.3% | -118.9* | -12.0% | -10.2% | -0.8%
Clc1ccc(C2=Nn3c(nnc3-c3cc(-c4ccccc4)n[nH]3)SC2)cc1 | -4.9% | 2.7% | -10.4 | -7.1% | -19.1% | -13.5%
COC(=O)CN(Cc1ccccc1)S(=O)(=O)c1ccc(OC)c(OC)c1 | -0.6% | 7.4% | ? | 15.8µM* | -22.7% | ?
S=c1[nH]c(-c2ccccc2)cn1/N=C/c1cccc2ccccc12 | -3.0% | 3.5% | . | 3.55µM* | ? | 10.2%
C/C(C/C(C)=C1/SC(=S)NC1=O)=C1\SC(=S)NC1=O | -1.2% | 5.8% | . | 15.8µM* | -25.1% | -1.1%
